Measured values taken from PubChem BioAssay (EPA / NIEHS).
Active and inactive are the calls of the source. How the source made its calls: active means hit-call score of the fitted dose curve at least 0.9, where 1 is the maximum; inactive means score below 0.9.

Tests used:
Conditions in all cases: mRNA level, 48 h; actives raise or lower the signal
[1] = read-out: Cytochrome P450 7A1 (Homo sapiens) (UniProt P22680); experiment: LTEA_HepaRG_CYP7A1: Life Technologies and Expression Analysis (LTEA) Assay for Cytochrome P450 7A1 (CYP7A1) using HepaRG (AID 2283496)
Method in brief: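 HepaRG, 48 h exposure, 8-pt half-log series from 100 uM, 0.5% DMSO vehicle, duplicates. Readout: TaqMan qRT-PCR mRNA vs three housekeeping genes; bidirectional curve fit against DMSO baseline.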

[2] = read-out: Glutathione S-Transferase (GSTA2), GSTA2 (gene 2939); experiment: LTEA_HepaRG_GSTA2: Life Technologies and Expression Analysis (LTEA) Assay for Glutathione S-Transferase (GSTA2) using HepaRG (AID 2283497)
Method in brief: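 qRT-PCR readout of GSTA2 transcript, normalized to three housekeeping genes, fitted bidirectionally against 0.5% DMSO baseline. Differentiated HepaRG cells received compound for 48 h at 8 concentrations (top 100 uM, half-log steps).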

[3] = read-out: Glutamate-cysteine ligase catalytic (GCLC), GCLC (gene 2729); experiment: LTEA_HepaRG_GCLC: Life Technologies and Expression Analysis (LTEA) Assay for Glutamate-cysteine ligase catalytic (GCLC) using HepaRG (AID 2283498)
Method in brief: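 HepaRG, 48 h exposure, 8-pt half-log series from 100 uM, 0.5% DMSO vehicle; TaqMan qRT-PCR for GCLC mRNA, housekeeping-normalized; bidirectional curve fit vs DMSO baseline.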

[4] = read-out: growth arrest and DNA damage 45 (GADD45G), GADD45G (gene 10912); experiment: LTEA_HepaRG_GADD45G: Life Technologies and Expression Analysis (LTEA) Assay for growth arrest and DNA damage 45 (GADD45G) using HepaRG (AID 2283499)
Method in brief: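 Gain or loss of GADD45G mRNA, quantified by TaqMan qRT-PCR against three housekeeping genes, is fitted in both directions relative to 0.5% DMSO. Human HepaRG cultures receive test chemical for 48 h at up to 100 uM.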

[5] = read-out: Glutamate-cysteine ligase regulatory (GCLM), GCLM (gene 2730); experiment: LTEA_HepaRG_GCLM: Life Technologies and Expression Analysis (LTEA) Assay for Glutamate-cysteine ligase regulatory (GCLM) using HepaRG (AID 2283500)
Method in brief: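 GCLM expression quantified by qRT-PCR, normalized to three housekeeping genes, after 48 h chemical treatment of HepaRG cells in duplicate at 8 concentrations (top 100 uM, half-log steps, 0.5% DMSO). Changes fitted both directions against vehicle.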

[6] = read-out: Glutathione S-transferase M3 (GSTM3), GSTM3 (gene 2947); experiment: LTEA_HepaRG_GSTM3: Life Technologies and Expression Analysis (LTEA) Assay for Glutathione S-transferase M3 (GSTM3) using HepaRG (AID 2283501)
Method in brief: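 HepaRG, plated 48 h, then serum-free induction medium; test chemical 48 h, duplicate; 100 uM top, half-log x8, 0.5% DMSO. Read-out: GSTM3 mRNA (TaqMan qRT-PCR, Fluidigm array). Bidirectional fit vs DMSO.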

[7] = read-out: Heat shock 70 kDa protein 1 (HSPA1A), gene 3303; experiment: LTEA_HepaRG_HSPA1A: Life Technologies and Expression Analysis (LTEA) Assay for Heat shock 70 kDa protein 1 (HSPA1A) using HepaRG (AID 2283502)
Method in brief: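 HSPA1A expression measured by qRT-PCR with ACTB/GAPDH/POLR2A normalization; curves fitted in both directions relative to DMSO vehicle. Exposure: 48 h in HepaRG cells, duplicate 8-point half-log series from 100 uM, 0.5% DMSO, serum-free induction medium.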

[8] = read-out: Hypoxia-inducible factor 1-alpha (Homo sapiens) (UniProt Q16665); experiment: LTEA_HepaRG_HIF1A: Life Technologies and Expression Analysis (LTEA) Assay for Hypoxia-inducible factor 1 (HIF1A) Trancription factor using HepaRG (AID 2283503)
Method in brief: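 HIF1A transcript level read by qRT-PCR (ACTB, GAPDH, POLR2A normalization) after 48 h chemical exposure of HepaRG cultures. Eight half-log concentrations, top 100 uM, 0.5% DMSO vehicle, duplicates; bidirectional curve fit against DMSO baseline.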

[9] = read-out: 3-Hydroxy-3-Methylglutaryl-CoA Synthase 2 (HMGCS2), HMGCS2 (gene 3158); experiment: LTEA_HepaRG_HMGCS2: Life Technologies and Expression Analysis (LTEA) Assay for 3-Hydroxy-3-Methylglutaryl-CoA Synthase 2 (HMGCS2) using HepaRG (AID 2283504)
Method in brief: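 HepaRG, plated 48 h then switched to serum-free induction media; cmpd 8-pt, max 100 uM, 1/2-log, 0.5% DMSO, n=2, 48 h. HMGCS2 mRNA by Fluidigm TaqMan qRT-PCR, ACTB/GAPDH/POLR2A norm; bidirectional fit vs DMSO.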

HGF (gene 3082) = experiment: LTEA_HepaRG_HGF: Life Technologies and Expression Analysis (LTEA) Assay for Hepatocyte Growth Facto (HGF) using HepaRG (AID 2283505)
Method in brief: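 Read-out is HGF transcript level by qRT-PCR, normalized to three housekeeping genes, fitted bidirectionally against 0.5% DMSO vehicle. Human HepaRG cells received test chemicals for 48 h at up to 100 uM.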

[10] = read-out: Insulin Like Growth Factor 1 (IGF1), IGF1 (gene 3479); experiment: LTEA_HepaRG_IGF1: Life Technologies and Expression Analysis (LTEA) Assay for Insulin Like Growth Factor 1 (IGF1) using HepaRG (AID 2283506)
Method in brief: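 Expression measured by TaqMan qRT-PCR on a Fluidigm array, with three housekeeping genes for normalisation, after 48 h treatment of HepaRG cells. Top concentration 100 uM with half-log steps, 0.5% DMSO vehicle, bidirectional fit.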

[11] = read-out: Intercellular Adhesion Molecule 1 (ICAM1), ICAM1 (gene 3383); experiment: LTEA_HepaRG_ICAM1: Life Technologies and Expression Analysis (LTEA) Assay for Intercellular Adhesion Molecule 1 (ICAM1) using HepaRG (AID 2283507)
Method in brief: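 Readout is qRT-PCR mRNA level, normalized to three housekeeping genes and fitted bidirectionally against 0.5% DMSO vehicle. Human HepaRG cultures received compound for 48 h, top concentration 100 uM with half-log dilutions.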

[12] = read-out: Insulin-like growth factor-binding protein 1 (IGFBP1), IGFBP1 (gene 3484); experiment: LTEA_HepaRG_IGFBP1: Life Technologies and Expression Analysis (LTEA) Assay for Insulin-like growth factor-binding protein 1 (IGFBP1) using HepaRG (AID 2283508)
Method in brief: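 Thawed HepaRG cells are plated for 48 h, switched to serum-free induction medium, then dosed in duplicate for another 48 h (100 uM top, half-log steps). Lysates in RLT go to qRT-PCR, and gain or loss of signal is fitted relative to vehicle.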

[13] = read-out: Interleukin 6 (IL6), IL6 (gene 3569); experiment: LTEA_HepaRG_IL6: Life Technologies and Expression Analysis (LTEA) Assay for Interleukin 6 (IL6) using HepaRG (AID 2283509)
Method in brief: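 qRT-PCR read-out of IL6 transcript, normalized to three housekeeping genes, after 48 h chemical exposure of HepaRG cells; 8-point half-log series, top 100 uM, 0.5% DMSO vehicle. Bidirectional curve fitting against DMSO baseline.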

[14] = read-out: Interleukin 6 Receptor (IL6R), IL6R (gene 3570); experiment: LTEA_HepaRG_IL6R: Life Technologies and Expression Analysis (LTEA) Assay for Interleukin 6 Receptor (IL6R) using HepaRG (AID 2283510)
Method in brief: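 IL6R transcript level by qRT-PCR after 48 h chemical exposure (8-point, half-log, max 100 uM, 0.5% DMSO vehicle) of HepaRG cells in serum-free induction medium. Normalized to three housekeeping genes; curves fitted in both directions relative to DMSO.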

[15] = read-out: Potassium channel subfamily K member 1 (KCNK1), KCNK1 (gene 3775); experiment: LTEA_HepaRG_KCNK1: Life Technologies and Expression Analysis (LTEA) Assay for Potassium channel subfamily K member 1 (KCNK1) using HepaRG (AID 2283511)
Method in brief: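 HepaRG, 48 h exposure, 8-pt half-log series top 100 uM, 0.5% DMSO vehicle, duplicates. Readout: KCNK1 transcript by qRT-PCR (Fluidigm array), housekeeping-normalized; bidirectional curve fit relative to DMSO baseline.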

[16] = read-out: Lipase C (LIPC), LIPC (gene 3990); experiment: LTEA_HepaRG_LIPC: Life Technologies and Expression Analysis (LTEA) Assay for Lipase C (LIPC) using HepaRG (AID 2283514)
Method in brief: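 HepaRG, 48 h exposure, 8-pt half-log series from 100 uM in 0.5% DMSO, duplicates. Readout: LIPC mRNA by Fluidigm qRT-PCR, housekeeping-normalized (ACTB/GAPDH/POLR2A). Gain or loss fitted bidirectionally against DMSO baseline.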

[17] = read-out: Keratin 19 (KRT19), KRT19 (gene 3880); experiment: LTEA_HepaRG_KRT19: Life Technologies and Expression Analysis (LTEA) Assay for Keratin 19 (KRT19) using HepaRG (AID 2283512)
Method in brief: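 KRT19 transcript levels, measured by Fluidigm qRT-PCR against three housekeeping genes, are fitted for gain or loss of signal relative to DMSO. Human HepaRG cells receive test chemicals (top 100 uM, half-log steps, 0.5% DMSO) for 48 hours.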

[18] = read-out: JUN Transcription Factor, JUN (gene 3725); experiment: LTEA_HepaRG_JUN: Life Technologies and Expression Analysis (LTEA) Assay for JUN Transcription Factor using HepaRG (AID 2283513)
Method in brief: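 mRNA measured by TaqMan qRT-PCR after 48 h chemical exposure of HepaRG cultures; normalization to three housekeeping genes. Duplicate eight-point half-log curves from 100 uM in 0.5% DMSO; gain or loss fitted against DMSO baseline.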

[19] = read-out: Lipoprotein lipase (LPL), LPL (gene 4023); experiment: LTEA_HepaRG_LPL: Life Technologies and Expression Analysis (LTEA) Assay for Lipoprotein lipase (LPL) using HepaRG (AID 2283515)
Method in brief: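 HepaRG, 48 h exposure, 8-pt half-log dilutions from 100 uM, 0.5% DMSO vehicle, duplicates; qRT-PCR (Fluidigm array) of LPL mRNA vs housekeeping genes; bidirectional curve fit relative to DMSO baseline.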

Measured: AC50

Hypoxia-inducible factor 1-alpha (Homo sapiens), sequence (Q16665 whole entry, looked up): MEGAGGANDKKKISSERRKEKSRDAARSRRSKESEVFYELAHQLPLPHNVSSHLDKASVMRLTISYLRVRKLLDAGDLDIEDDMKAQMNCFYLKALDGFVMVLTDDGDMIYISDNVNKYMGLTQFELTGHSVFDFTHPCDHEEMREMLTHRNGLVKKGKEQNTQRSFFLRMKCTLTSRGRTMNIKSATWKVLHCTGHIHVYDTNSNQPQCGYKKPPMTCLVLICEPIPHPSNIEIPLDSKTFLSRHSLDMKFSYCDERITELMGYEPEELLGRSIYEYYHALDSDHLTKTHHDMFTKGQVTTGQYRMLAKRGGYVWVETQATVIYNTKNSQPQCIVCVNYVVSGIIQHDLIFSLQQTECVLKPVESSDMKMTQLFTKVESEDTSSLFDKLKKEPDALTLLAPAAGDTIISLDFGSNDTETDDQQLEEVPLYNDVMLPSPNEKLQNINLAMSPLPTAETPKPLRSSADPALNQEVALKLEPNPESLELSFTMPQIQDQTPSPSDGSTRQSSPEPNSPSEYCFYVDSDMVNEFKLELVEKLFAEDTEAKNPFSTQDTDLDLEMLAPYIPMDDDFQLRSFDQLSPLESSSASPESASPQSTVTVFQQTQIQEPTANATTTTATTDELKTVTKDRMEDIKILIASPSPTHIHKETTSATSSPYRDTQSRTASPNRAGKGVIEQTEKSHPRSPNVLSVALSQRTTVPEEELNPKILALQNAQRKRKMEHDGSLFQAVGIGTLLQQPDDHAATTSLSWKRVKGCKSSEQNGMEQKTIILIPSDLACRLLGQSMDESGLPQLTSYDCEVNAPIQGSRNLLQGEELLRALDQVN

CC(C1CC1)C(O)(Cn1cncn1)c1ccc(Cl)cc1 (centres undefined)
active: [1] 18.8 µM | [2] 76.7 µM | [9] 83.6 µM | [10] 37 µM
not listed: [17] | [18] | [19]
inactive: all other assays above

CCOP(=S)(OCC)OC(Cl)C(Cl)(Cl)Cl (centres undefined)
not listed: [9] | [19]
inactive: all other assays above

CC(COc1ccc(Oc2ccccc2)cc1)Oc1ccccn1 (centres undefined)
active: [1] 19.9 µM | [10] 32.8 µM
not listed: [9] | [17] | [18]
inactive: all other assays above

CNC(=O)Oc1cccc2c1OC(C)(C)O2
not listed: [5] | [18] | [19]
inactive: all other assays above

O=c1ccc(=O)[nH][nH]1
not listed: [5] | [19]
inactive: all other assays above

CC(C)[C@H](C(=O)O[C@H](C#N)c1cccc(Oc2ccccc2)c1)c1ccc(Cl)cc1
active: [10] 50 µM
not listed: [5]
inactive: all other assays above

COc1ccc(C(=CC(=O)N2CCOCC2)c2ccc(Cl)cc2)cc1OC
active: [10] 14.1 µM
not listed: [9] | [17]
inactive: all other assays above
